This is a sample that favours compounds with a hit; in the whole collection about 19% have one here.
DT40 TDP1 no CPT – qHTS for Inhibitors of human tyrosyl-DNA phosphodiesterase 1 (TDP1): qHTS in cells in absence of CPT; AID 686978, 2013; hit rate 15% among 420,000; DT40 Tdp1-/- hTDP1 cells, no CPT, ATP luminescence, 48 h; Potency, µM (top dose mostly 46.2 µM), for inactives: top-dose activity change, negative = growth inhibition, most hits filed as inhibitors; note: potency is the fitted concentration of half-maximal effect; nearly all actives have a fitted effect of over 55% in size
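Growth kinetics read by CellTiter-Glo luminescence after ≥48 hr at 37 °C. Cells: DT40 Tdp1-/- stably carrying human TDP1, 400 per well, compound exposure in the absence of CPT (DMSO vehicle).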
HT1080 IDH1KD tx – qHTS for induction of synthetic lethality in tumor cells producing 2HG: qHTS for the HT-1080-IDH1KD cell line; HT-1080 IDH1 knockdown viability, ATP luminescence, 48 h; hit rate 2% among 360,000; Potency, µM (series often up to 46.1 µM), inactives show at the highest dose activity, negative = toxicity, most hits filed as cytotoxic; AID 686971, 2013;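 note: potency is the fitted concentration of half-maximal effect; 0% = DMSO wells and -100% = cell-free medium wells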
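Cytotoxicity counter-line: IDH1KD HT-1080, 48 h, CellTiter-Glo. Curves classed by r2, magnitude and activity.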
IL1B secr inh – qHTS for Inhibitors of Inflammasome Signaling: IL-1-beta AlphaLISA Primary Screen; THP-1 LPS/ATP IL-1B secretion, AlphaLISA, 16 h; hits give low values; activity change, % at 57.5 µM; hit rate 4.7% among 360,000; in the data active = activity change below about -50%; inconclusive = mostly about -30% to -49%
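Secreted IL-1B measured by AlphaLISA bead assay after 16 h compound exposure of THP-1 cells; compounds (final up to 57.5 uM) added 1 h before LPS (250 ng/mL) and ATP (1.25 mM) stimulation; lower signal means less secretion.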
TDP1 cell CPT – qHTS for Inhibitors of human tyrosyl-DNA phosphodiesterase 1 (TDP1): qHTS in cells in presence of CPT; hit rate 12% among 420,000; chicken DT40 Tdp1-/-;hTDP1 cells + 20 nM CPT, ATP luminescence, 48 h; AID 686979, 2013; Potency, µM (top dose mostly 46.2 µM), without a hit: at the top dose activity change, negative = growth inhibition, usual class: inhibitors; note: potency is the fitted concentration of half-maximal effect; nearly all actives have a fitted effect of over 55% in size
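Cell growth measured by CellTiter-Glo luminescence after a minimum 48 h, 37 C compound exposure with 20 nM CPT in Tdp1-knockout DT40 cells stably expressing hTDP1, seeded 400/well; qHTS titration format.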
HT1080NT lethal – qHTS for induction of synthetic lethality in tumor cells producing 2HG: qHTS for the HT-1080-NT fibrosarcoma cell line; HT-1080-NT fibrosarcoma viability, CellTiter-Glo ATP luminescence, 48 h; AID 686970, 2013; Potency, µM (doses to about 46.1 µM), for inactives: at the top dose activity, negative = less viability, hits mostly cytotoxic; hit rate 1.6% among 360,000;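 note: NT is the 2HG producing partner of a matched IDH1 knockdown line; potency is the fitted concentration of half-maximal effect; 0% = DMSO-treated cells and -100% = media-only wells without cells; nearly all actives have a fitted effect of over 55% in size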
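A 48-hour cytotoxicity screen used HT-1080-NT cells plated 2 hours before compound delivery. ATP-based CellTiter-Glo luminescence measured viability, normalized to DMSO and no-cell controls.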
Numbers without * were called inactive; i = inactive; ? = inconclusive; . = no result given; [ ] = another dose, or the depositor's remark. Unless noted, calls come from the whole dose curve; as a rule, active = well fitted curve in the direction sought with a large enough effect; inconclusive = small, poorly fitted or top-dose-only effect, or another doubt; inactive = no such curve, though single readings can be large; an effect the other way counts as inactive or inconclusive. Unless noted, % is set by controls: 0 for no effect and ±100 for the full control effect.

SMILES | DT40 TDP1 no CPT | HT1080 IDH1KD tx | IL1B secr inh | TDP1 cell CPT | HT1080NT lethal
CCc1ccc(NC(=O)C(C)OC(=O)Cn2[nH]c(=O)c3ccccc3c2=O)cc1 (centres undefined) | -7% | 5% | 48 | -26% | -1%
COc1ccc(-c2noc3c2-c2nc(-c4ccccc4C)sc2CC3)cc1 | ? | ? | 53 | ? | 13µM*
Cn1c(SCc2cccc(Br)c2)nnc1-c1ccncc1 | -4% | -10% | 5 | -1% | -1%
COc1ccccc1NC(=O)c1ccc2c(c1)nnn2C | -4% | 1% | -15 | -2% | 15%
COc1ccccc1N1CCN(C(=O)c2cc(-c3ccc(C)cc3)on2)CC1 | ? | -5% | -1 | ? | -4%
COc1ccccc1C(c1nnnn1CCc1ccccc1)N1CCCCCC1 (centres undefined) | 23µM* | ? | -22 | ? | ?
COc1cc(NC(=S)NC(=O)c2ccc(C(C)(C)C)cc2)ccc1NC(=O)c1cccs1 | 18µM* | ? | -2 | ? | ?
COCCCNc1nc2ccccc2nc1NS(=O)(=O)c1ccccc1 | -13% | 10% | 0 | -4% | 18%
CCCN(CCC)c1ccc(C2N=C(N)Nc3nc4ccccc4n32)cc1 (centres undefined) | 16µM* | . | . | 23µM* | .
CC(NC(=O)NC(=O)c1cccc(Cl)c1)c1ccccc1 (centres undefined) | ? | 4% | 14 | 13µM* | 0%
COc1ccc(Cn2nc(C)n(N(C)c3ncc(C(F)(F)F)cc3Cl)c2=O)cc1 | 9.2µM* | -14% | 4 | 16µM* | 0%
COc1ccc(/C(C#N)=C/c2c(-c3ccc(Cl)cc3)nc3c(C)cccn23)cc1 | 18µM* | 14% | 30 | ? | 18%
Cc1cc(C(=O)CSc2nn(-c3ccccc3)c(=S)s2)c(C)n1Cc1ccco1 | ? | -4% | -7 | ? | -2%
O=C(NCc1ccncc1)c1csc([C@@H]2O[C@H](CO)[C@@H](O)[C@H]2O)n1 | 2.3µM* | ? | 0 | 2.1µM* | 9%
COC(=O)Nc1ccc(S(=O)(=O)NC2CCS(=O)(=O)C2)cc1 (centres undefined) | -17% | 10% | 24 | -6% | 28%
CCCCCC1C(=O)CCC1CC(=O)OC (centres undefined) | 5% | 5% | 2 | -7% | -3%
CN1C(C(=O)Nc2cccc(O)c2)=CC(c2cccs2)=NS1(=O)=O | ? | -2% | -10 | ? | 6%
O=C(NN=Cc1cc(=O)[nH]c(=O)[nH]1)c1ccncc1 | -7% | -2% | 13 | -17% | -1%
O=C(CCC1CCCN(Cc2cccc(Cl)c2)C1)NCc1ccccc1F (centres undefined) | ? | 2% | 0 | 21µM* | 28%
CCNc1nc(NC(C)C)nc(SCCOC(=O)c2ccccc2)n1 | ? | -8% | 14 | 15µM* | -7%
CCCC(=O)N1CCC1(C)C(=O)NS(=O)(=O)c1ccc(C(C)(C)C)cc1 (centres undefined) | -5% | 1% | 25 | -17% | 18%
CN(Cc1ccccc1)CC(O)CN(C)Cc1ccccc1 | -29% | -2% | -15 | ? | -2%
Cc1cccc(-n2c(=O)c3c(c4cc(C)ccc4n3C)n(CC(=O)NCC3CCCO3)c2=O)c1 (centres undefined) | -18% | . | . | 0% | .
Cc1ccccc1-c1ccc2ncnc(N3CCN(C)CC3)c2c1 | 16µM* | . | . | ? | .
COc1ccc(C)cc1Nc1n[n+](-c2ccccc2)c(-c2c(OC)ccc3ccccc23)s1 | 5.2µM* | ? | -75* | 5.8µM* | ?
SMILES | DT40 TDP1 no CPT | HT1080 IDH1KD tx | IL1B secr inh | TDP1 cell CPT | HT1080NT lethal
O=C1NC(c2cccs2)Nc2ccccc21 (centres undefined) | 8.2µM* | 0% | 1 | 5.2µM* | 0%
CCOc1cc(N2CCCC2)ccc1[N+](=O)[O-] | ? | 6% | -6 | -25% | 1%
CCCCn1c(N2CCC(Cc3ccccc3)CC2)nc2c1c(=O)[nH]c(=O)n2C | 21µM* | ? | ? | 23µM* | ?
C/C=C(\C)C(=O)N[C@@H](C)CN1C2=NC[C@H](C(C)C)N2C[C@H]1Cc1ccc(OC)cc1 | -13% | 1% | 14 | -6% | 12%
O=C(NCCN1CCC(n2c(=O)[nH]c3ccccc32)CC1)c1ccc(F)c(C(F)(F)F)c1 | 26µM* | ? | ? | ? | ?
CC1CCCCN1C(=O)CSc1nnc(-c2cccc(Cl)c2)o1 (centres undefined) | ? | . | . | 16µM* | .
COc1ccc(C(=O)C[n+]2ccc(N(C)C)cc2)cc1 | 16µM* | ? | 22 | ? | -9%
O=C(NCc1ccccc1)NCC12CC3CC(CC(C3)C1)C2 | ? | 0% | -7 | ? | 0%
CC(C)(C)c1ccc(-n2ncc3c2CCCC3NC(=O)CN2CCCCC2=O)cc1 (centres undefined) | ? | ? | 12 | 16µM* | ?
O=C(NCCc1nc2ccccc2n1Cc1ccc(F)cc1)c1ccco1 | ? | . | . | -10% | .
COc1cc(C)c(Cl)cc1S(=O)(=O)N1CCSC1 | -18% | 0% | 12 | -14% | -1%
CN(C)C1=NC[C@H](Cc2ccccc2)N1CCCC1CCCC1 | 21µM* | ? | ? | 16µM* | 21µM*
COc1ccc([C@H]2CC(=O)C=C(c3ccc(Cl)c(F)c3)C2)cc1 | -24% | -11% | -15 | -9% | -6%
O=C(CSc1nc2nc(-c3cccs3)cc(C(F)(F)F)c2c(=O)[nH]1)C(F)(F)F | ? | ? | 7 | 13µM* | ?
Cc1cc(C)c2cc(CN(CCO)C(=O)Nc3ccc(F)cc3)c(=O)[nH]c2c1 | -10% | 2% | . | -27% | -3%
CN(C)/C=C/C(=C\C(=O)C(F)(F)F)Nc1ccc(C(F)(F)F)cc1 | 18µM* | -3% | 13 | ? | -1%
CCCCC(=O)N(C)c1c(CC)nc2c(OCCOc3ccc(F)cc3)cccn12 | 18µM* | -12% | -23 | 15µM* | -2%
CCc1ccc(S(=O)(=O)NCCc2csc(-c3ccccc3)n2)s1 | 23µM* | 6%[9.24 µM] | -26 | ? | ?
COC(=O)[C@@]12C[C@@H](CC(=O)NCc3ccc(OC)c(OC)c3)C(=O)N(Cc3ccco3)C1=CCC(C)(C)C2 | ? | -13% | -15 | ? | -18%
COc1cccc(Cn2c(=O)c(-c3cn(C)c4ccccc34)nc3cncnc32)c1 | 26% | . | . | -2% | .
COc1ccc(CNS(=O)(=O)CCNCc2ccccc2OC)cc1 | -25% | 1% | 6 | -16% | 0%

Screening data as filed in PubChem BioAssay.
